The supplement of paper PMC11732987, “Enantioselective OTUD7B fragment discovery through chemoproteomics screening and high-throughput optimisation” (Communications Chemistry, 2025)

How the values were obtained:
Test in all cases: log2 ratio of Biotin-Ahx-Ub-VS probe labelling (fragment/DMSO); higher = less target engagement (more negative = stronger competition), active = hit call of the paper (q ≤ 0.05, log2 ratio ≤ -1)
Conditions in all cases: compound concentration: 200 uM; treatment time: 3 h
[1] = target: USP9X (UniProt Q93008)
Summary of the method: (§1)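 Labelled DUBs from HEK293T lysate were NeutrAvidin-enriched, digested with LysC and trypsin, and run by diaPASEF LC-MS/MS. Before that, each 495 µg sample in Tris/CHAPS/IGEPAL buffer with protease inhibitors was treated in triplicate with fragment at 200 µM or vehicle for 3 h, then with Biotin-Ahx-Ub-VS at 0.5 µM final for 1 h. Values are average log2 ratios of fragment over vehicle by unpaired t-test, based on global-median-normalised Spectronaut label-free quantities from proteins with ≥2 unique peptides.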

[2] = target: UniProt O00487
Summary of the method: as §1

[3] = target: UniProt O00507
Summary of the method: as §1

[4] = target: UniProt P51784
Summary of the method: as §1

[5] = target: T1, UniProt Q5T2D3
T1 sequence (whole entry): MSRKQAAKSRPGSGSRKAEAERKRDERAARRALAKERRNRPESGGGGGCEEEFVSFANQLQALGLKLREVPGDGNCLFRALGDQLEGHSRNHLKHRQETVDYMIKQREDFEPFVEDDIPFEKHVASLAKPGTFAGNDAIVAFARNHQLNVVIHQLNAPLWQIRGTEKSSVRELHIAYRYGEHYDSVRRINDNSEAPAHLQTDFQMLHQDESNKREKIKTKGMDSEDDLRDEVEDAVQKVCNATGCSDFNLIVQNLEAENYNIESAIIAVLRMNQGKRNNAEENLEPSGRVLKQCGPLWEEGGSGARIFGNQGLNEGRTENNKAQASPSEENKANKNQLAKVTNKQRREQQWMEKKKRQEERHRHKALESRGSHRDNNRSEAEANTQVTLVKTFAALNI
Summary of the method: as §1

[6] = target: T2, UniProt Q8TE49
T2 sequence (whole entry): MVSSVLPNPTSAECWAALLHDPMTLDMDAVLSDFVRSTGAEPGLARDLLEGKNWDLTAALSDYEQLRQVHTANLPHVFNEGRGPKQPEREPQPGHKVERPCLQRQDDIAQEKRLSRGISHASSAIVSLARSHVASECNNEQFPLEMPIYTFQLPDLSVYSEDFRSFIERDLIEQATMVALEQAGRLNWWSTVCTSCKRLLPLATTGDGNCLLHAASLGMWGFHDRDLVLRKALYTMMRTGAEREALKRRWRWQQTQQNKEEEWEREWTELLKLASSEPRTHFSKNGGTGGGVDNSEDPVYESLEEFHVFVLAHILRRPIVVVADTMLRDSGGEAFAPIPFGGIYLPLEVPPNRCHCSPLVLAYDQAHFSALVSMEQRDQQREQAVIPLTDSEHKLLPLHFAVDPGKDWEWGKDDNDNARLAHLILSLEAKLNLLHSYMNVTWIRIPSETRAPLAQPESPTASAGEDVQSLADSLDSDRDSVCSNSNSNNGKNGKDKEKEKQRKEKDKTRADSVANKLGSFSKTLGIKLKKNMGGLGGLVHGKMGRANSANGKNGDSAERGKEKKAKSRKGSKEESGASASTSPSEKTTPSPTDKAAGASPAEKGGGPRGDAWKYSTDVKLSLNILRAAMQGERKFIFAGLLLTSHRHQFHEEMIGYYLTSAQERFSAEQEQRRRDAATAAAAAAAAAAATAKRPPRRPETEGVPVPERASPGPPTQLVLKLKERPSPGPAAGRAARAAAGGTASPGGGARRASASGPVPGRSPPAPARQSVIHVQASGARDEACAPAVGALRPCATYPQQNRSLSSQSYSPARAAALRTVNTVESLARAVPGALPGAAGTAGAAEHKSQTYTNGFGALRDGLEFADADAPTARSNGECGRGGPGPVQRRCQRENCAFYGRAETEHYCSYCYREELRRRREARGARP
Summary of the method: as §1

[7] = target: T3, UniProt Q9P2H5
T3 sequence (whole entry): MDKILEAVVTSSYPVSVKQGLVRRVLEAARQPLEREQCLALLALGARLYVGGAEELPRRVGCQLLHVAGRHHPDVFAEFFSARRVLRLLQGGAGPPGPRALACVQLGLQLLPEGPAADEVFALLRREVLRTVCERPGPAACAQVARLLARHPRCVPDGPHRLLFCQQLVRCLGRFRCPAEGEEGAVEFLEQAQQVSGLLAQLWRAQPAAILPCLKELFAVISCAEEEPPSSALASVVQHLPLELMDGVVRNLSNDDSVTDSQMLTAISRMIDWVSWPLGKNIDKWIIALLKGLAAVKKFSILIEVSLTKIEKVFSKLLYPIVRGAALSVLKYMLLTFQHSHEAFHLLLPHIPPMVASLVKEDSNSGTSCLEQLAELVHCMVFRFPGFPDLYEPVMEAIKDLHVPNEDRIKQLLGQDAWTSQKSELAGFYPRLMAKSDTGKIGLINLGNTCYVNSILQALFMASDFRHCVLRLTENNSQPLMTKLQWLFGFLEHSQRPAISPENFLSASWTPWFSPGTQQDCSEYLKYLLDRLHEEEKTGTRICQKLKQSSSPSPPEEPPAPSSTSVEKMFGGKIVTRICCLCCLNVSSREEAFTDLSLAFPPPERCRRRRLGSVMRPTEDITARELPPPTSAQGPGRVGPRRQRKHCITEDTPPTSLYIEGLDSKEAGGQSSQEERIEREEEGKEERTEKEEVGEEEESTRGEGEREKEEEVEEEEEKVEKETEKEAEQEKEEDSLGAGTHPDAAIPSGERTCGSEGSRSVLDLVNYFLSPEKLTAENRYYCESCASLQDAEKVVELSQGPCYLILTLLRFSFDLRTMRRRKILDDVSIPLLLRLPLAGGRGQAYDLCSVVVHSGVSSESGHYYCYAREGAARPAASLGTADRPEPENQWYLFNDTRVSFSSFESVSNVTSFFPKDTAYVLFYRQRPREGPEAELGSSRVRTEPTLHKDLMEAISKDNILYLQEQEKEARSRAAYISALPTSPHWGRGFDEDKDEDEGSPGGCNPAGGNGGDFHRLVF
Summary of the method: as §1

[8] = target: T4, UniProt Q9UGI0
T4 sequence (whole entry): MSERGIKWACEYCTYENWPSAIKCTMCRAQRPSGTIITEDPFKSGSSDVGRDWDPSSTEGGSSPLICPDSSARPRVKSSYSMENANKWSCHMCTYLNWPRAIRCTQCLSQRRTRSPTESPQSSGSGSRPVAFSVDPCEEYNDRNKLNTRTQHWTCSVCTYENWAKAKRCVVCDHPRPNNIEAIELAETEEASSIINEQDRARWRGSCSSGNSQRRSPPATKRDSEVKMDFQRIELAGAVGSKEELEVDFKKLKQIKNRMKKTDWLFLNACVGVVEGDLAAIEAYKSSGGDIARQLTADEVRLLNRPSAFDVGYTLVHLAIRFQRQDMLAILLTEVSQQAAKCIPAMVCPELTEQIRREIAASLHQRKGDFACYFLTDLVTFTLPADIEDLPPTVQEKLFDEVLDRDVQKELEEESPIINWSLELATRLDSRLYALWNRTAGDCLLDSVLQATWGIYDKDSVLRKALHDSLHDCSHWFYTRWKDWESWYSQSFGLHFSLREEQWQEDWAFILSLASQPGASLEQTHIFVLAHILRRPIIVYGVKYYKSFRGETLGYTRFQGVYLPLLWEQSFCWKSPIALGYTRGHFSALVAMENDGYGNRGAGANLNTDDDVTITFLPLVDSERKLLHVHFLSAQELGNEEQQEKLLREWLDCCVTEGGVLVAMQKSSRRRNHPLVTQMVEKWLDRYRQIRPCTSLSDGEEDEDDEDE
Summary of the method: as §1

[9] = target: T5, YOD1 (UniProt Q5VVQ6)
T5 sequence (whole entry): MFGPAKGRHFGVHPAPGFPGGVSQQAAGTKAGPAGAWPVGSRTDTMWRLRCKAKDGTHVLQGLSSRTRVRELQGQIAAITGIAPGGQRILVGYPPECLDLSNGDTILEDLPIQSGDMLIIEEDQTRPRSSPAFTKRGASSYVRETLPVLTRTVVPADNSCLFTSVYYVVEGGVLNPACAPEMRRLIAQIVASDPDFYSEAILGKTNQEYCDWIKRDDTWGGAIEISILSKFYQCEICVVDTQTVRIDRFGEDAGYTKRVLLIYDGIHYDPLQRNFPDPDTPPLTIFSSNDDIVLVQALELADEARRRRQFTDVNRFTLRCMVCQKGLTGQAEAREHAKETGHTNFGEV
Summary of the method: as §1

Measured: log2 ratio of Biotin-Ahx-Ub-VS probe labelling

Chain of UniProt P51784 (P51784 whole entry): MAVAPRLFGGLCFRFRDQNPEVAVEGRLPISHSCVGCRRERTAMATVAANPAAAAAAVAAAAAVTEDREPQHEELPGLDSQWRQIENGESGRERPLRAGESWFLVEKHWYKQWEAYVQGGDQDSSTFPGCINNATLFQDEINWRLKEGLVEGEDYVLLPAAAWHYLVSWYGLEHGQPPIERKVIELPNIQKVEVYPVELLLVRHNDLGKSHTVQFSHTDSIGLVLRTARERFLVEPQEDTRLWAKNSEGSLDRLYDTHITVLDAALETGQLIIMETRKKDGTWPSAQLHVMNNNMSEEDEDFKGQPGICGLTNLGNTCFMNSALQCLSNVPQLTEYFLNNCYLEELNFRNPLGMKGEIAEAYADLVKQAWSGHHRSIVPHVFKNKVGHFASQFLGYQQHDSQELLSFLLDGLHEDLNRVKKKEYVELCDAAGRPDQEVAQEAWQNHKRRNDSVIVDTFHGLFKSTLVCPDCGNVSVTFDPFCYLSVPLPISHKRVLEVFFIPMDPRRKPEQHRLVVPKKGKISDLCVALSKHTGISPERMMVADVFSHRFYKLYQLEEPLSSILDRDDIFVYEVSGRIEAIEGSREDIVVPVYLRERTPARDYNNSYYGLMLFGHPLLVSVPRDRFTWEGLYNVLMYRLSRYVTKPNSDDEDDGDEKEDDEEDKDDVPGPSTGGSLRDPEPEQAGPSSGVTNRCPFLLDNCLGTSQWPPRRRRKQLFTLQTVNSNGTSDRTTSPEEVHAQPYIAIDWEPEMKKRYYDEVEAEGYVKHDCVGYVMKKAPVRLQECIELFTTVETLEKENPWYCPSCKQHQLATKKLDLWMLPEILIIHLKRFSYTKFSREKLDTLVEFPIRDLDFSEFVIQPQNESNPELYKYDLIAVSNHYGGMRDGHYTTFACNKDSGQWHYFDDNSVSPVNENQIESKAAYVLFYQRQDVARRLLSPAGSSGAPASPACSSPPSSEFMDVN
Chain of UniProt O00487 (O00487 whole entry): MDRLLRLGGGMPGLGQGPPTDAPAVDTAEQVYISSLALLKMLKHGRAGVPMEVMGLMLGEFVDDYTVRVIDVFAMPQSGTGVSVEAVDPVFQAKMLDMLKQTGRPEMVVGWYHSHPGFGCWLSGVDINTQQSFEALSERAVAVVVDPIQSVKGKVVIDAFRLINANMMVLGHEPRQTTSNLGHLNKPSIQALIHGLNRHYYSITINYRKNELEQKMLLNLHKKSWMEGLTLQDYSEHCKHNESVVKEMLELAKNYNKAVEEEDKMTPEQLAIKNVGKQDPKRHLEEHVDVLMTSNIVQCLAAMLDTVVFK
Chain of UniProt O00507 (O00507 whole entry): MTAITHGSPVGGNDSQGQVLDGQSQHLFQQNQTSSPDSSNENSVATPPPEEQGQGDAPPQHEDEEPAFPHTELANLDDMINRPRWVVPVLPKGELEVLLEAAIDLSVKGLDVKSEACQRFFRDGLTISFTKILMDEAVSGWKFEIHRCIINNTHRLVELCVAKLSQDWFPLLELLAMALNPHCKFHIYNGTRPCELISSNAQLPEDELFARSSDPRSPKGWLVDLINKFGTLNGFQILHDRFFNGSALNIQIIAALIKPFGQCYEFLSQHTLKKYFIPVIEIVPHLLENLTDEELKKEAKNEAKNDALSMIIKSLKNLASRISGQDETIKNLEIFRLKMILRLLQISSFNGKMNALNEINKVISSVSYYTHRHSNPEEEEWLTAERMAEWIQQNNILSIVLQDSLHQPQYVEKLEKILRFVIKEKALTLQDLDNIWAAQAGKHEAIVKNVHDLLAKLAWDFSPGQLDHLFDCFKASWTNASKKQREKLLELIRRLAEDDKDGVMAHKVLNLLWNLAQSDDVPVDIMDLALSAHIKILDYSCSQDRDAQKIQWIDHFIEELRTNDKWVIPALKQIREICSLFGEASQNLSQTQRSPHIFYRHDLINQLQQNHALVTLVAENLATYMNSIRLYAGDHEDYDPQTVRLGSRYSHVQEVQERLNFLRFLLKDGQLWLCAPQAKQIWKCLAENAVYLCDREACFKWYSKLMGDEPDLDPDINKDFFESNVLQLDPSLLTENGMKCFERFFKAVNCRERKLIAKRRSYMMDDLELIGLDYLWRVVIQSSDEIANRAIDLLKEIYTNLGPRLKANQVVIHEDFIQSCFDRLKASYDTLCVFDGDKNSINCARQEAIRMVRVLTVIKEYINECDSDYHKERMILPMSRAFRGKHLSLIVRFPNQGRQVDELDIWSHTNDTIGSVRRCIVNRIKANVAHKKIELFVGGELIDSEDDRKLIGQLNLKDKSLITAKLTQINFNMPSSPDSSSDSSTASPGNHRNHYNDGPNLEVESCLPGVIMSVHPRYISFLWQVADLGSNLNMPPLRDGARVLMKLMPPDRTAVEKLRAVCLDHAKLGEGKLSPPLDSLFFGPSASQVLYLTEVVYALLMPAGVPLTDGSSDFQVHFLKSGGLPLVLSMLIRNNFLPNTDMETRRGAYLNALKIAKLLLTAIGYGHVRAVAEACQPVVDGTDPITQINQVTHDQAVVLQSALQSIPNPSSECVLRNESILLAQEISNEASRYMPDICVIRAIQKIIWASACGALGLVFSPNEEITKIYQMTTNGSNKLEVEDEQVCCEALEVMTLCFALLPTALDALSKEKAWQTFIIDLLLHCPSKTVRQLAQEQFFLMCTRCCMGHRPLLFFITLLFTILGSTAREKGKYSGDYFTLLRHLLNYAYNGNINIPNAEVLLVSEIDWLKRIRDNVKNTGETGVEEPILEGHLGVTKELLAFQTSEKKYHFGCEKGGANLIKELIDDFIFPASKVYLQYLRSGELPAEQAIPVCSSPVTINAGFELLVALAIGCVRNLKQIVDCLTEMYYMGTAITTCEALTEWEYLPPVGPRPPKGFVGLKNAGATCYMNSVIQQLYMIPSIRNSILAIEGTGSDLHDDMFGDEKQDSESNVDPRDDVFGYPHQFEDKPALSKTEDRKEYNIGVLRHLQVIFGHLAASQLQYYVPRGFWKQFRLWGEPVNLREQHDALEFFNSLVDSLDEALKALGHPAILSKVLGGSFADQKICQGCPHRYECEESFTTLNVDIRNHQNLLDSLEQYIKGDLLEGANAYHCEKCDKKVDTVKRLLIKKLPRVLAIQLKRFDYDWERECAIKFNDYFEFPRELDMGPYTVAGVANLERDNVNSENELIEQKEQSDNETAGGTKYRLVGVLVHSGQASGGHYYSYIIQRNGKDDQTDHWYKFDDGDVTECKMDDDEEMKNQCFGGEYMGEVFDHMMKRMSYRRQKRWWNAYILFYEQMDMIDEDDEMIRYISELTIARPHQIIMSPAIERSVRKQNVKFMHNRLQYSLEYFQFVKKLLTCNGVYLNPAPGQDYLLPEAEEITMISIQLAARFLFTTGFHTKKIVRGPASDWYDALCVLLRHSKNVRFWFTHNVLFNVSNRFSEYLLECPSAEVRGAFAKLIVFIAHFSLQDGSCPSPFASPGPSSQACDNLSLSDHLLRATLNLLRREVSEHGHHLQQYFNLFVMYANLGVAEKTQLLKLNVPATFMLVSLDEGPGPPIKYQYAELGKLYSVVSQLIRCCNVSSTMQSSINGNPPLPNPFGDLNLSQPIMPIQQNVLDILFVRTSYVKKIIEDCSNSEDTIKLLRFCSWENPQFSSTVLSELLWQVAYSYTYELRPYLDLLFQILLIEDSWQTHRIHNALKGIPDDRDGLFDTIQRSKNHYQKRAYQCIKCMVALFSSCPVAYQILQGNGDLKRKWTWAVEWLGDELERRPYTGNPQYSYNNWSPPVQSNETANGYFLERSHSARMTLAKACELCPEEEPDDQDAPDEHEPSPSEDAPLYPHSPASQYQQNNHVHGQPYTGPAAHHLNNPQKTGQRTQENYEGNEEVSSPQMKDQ

CC1CCc2onc(CNC(=O)CCl)c2C1 (centres undefined)
inactive: [1] -0.154 | [2] 0.0127 | [3] 0.195 | [4] 0.152 | [5] -0.305 | [6] -0.691 | [7] -0.252 | [8] -0.538 | [9] 0.146
